Source: ChEMBL document CHEMBL3433997, “St. Jude Leishmania screening dataset” (2016)

Biological target: Solute carrier family 2, facilitated glucose transporter member 1 (Homo sapiens) (UniProt P11166)
Test: ST_JUDE_LEISH: Cytotoxicity at 2uM final concentration against transgenic Leishmania Mexicana promastigotes LmGLUT1 that are glucose transport deficient and complemented with the human glucose transporter GLUT1. Activity is measured by DNA content using SYBR green in vitro
Type: functional

Sequence of Solute carrier family 2, facilitated glucose transporter member 1 (Homo sapiens) (P11166 whole entry): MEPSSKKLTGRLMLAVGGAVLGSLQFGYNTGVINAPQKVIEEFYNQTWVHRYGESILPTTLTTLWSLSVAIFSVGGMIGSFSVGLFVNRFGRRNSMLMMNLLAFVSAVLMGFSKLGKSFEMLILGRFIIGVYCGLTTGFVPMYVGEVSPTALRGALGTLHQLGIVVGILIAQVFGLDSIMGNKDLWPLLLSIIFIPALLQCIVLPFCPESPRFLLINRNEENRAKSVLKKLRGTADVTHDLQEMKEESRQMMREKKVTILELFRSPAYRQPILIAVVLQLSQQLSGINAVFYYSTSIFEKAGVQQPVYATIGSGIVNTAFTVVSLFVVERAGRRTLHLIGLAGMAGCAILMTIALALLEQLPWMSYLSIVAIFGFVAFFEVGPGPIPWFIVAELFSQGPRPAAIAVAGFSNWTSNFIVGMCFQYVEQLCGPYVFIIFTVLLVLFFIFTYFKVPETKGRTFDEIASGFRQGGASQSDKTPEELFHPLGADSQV

| SMILES | inhibition |
| --- | --- |
| O=C(Nc1ccccc1)N(Cc1ccccc1-c1cccc(CNCc2ccc3c(c2)OCO3)c1)C1CCN(Cc2ccccc2)CC1 | -2.93% |
| CCCCCCCCN1CCN(CCCCCCNc2c3ccccc3nc3ccccc23)CC1 | 55.5% |
| Cc1nc(-c2cccc(Nc3nccc(NCC(O)c4ccc(C(F)(F)F)cc4)n3)c2)cs1 (stereo unspecified) | 1.28% |
| COc1cc(Cc2cnc(N)nc2N)ccc1OCc1csc(-c2ccc(Cl)cc2)n1 | 10% |
| CCCC(C)Nc1nc(C)cc(NCCC(=O)Nc2ccc(OC)cc2)n1 (stereo unspecified) | 1.95% |
| CN(CCCNCc1ccc2ccccc2c1)CCCNCc1ccc2ccccc2c1 | 12.4% |
| N#Cc1cnc2cc(-c3cnc(CNCCN4CCOCC4)s3)ccc2c1Nc1ccc(Oc2ccccc2)cc1 | 1.96% |
| N#Cc1ccc2c(c1)CCN(CCC1CCC(NC(=O)c3cc4ccc(Br)cc4[nH]3)CC1)C2 (stereo unspecified) | 1.19% |
| N#Cc1ccc(NC(=O)Nc2ccc(OC(F)(F)F)cc2)cc1 | 2.17% |
| O=C(Nc1ccc(F)c(F)c1)c1ccc(CN2CCCN(Cc3cccc(O)c3)CC2)cc1 | 3.12% |
| CC(C)C1CCc2nc(N)nc(N)c2C1 (stereo unspecified) | 2.52% |
| CCCc1cc(NC2CCN(C)CC2)nc(Nc2ccc(F)cc2)n1 | 10% |
| COc1cccc(C23NC(=Nc4nc5ccccc5[nH]4)NC2(c2cccc(OC)c2)NC(=Nc2nc4ccccc4[nH]2)N3)c1 (stereo unspecified) | 6.07% |
| COc1ccc(CN2CCC2=O)c(OC)c1 | 4.12% |
| CC(C)N(C(=O)CSc1nc2cc(Cl)ccc2c(=O)n1Cc1ccccc1)C(C)C | 0.98% |
| O=C(Nc1ccc(Cl)c(C(F)(F)F)c1)c1ccc(C(=O)Nc2ccc(Cl)c(C(F)(F)F)c2)cc1 | -2.43% |
